Measurements reported in article PMC7862700, “An all-to-all approach to the identification of sequence-specific readers for epigenetic DNA modifications on cytosine”.

Columns and labels:
Experiment in all cases: DAPPL (digital affinity profiling via proximity ligation, sequencing); 10 mM Tris-HCl pH 7.5, 50 mM NaCl, 1 mM DTT, 4% glycerol, room temperature, 30 min; GST-TFs on glutathione beads, 16-mer random dsDNA library, 0.1% formaldehyde crosslink after washing; high values mean tight binding
Details in all cases: protein: recombinant; tags: N-terminal GST; dsDNA, one strand shown
FLI1 = biological target: T1, FLI1 (Homo sapiens, UniProt Q01543 1-452)
T1 sequence: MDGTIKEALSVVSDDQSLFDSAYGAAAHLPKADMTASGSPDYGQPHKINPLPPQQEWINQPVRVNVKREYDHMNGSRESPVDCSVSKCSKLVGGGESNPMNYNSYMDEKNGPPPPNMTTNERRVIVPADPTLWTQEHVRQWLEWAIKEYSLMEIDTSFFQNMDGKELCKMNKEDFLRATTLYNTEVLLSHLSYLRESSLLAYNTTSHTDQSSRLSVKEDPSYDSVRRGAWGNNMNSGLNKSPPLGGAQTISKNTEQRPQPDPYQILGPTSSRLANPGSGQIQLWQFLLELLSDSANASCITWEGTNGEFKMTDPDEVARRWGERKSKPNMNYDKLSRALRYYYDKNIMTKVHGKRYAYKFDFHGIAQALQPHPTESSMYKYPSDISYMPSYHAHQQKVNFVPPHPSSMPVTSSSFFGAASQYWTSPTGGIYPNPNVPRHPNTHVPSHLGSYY
How it was run: (§1)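 Binding signal is defined as a hexamer's read frequency for one factor over its frequency for the tag-only sample. To obtain reads, GST-fused human transcription factors were expressed in yeast, captured on glutathione beads, barcoded with DNA and pooled with that sample. Pools met 200 nmole of a 16-mer random double-stranded DNA library in Tris/NaCl/DTT/glycerol buffer for 30 min at room temperature before washing, 0.1% formaldehyde crosslinking, proximity ligation (BsaI/T4 ligase, 1 h, 37 °C), PCR and Illumina NextSeq500 sequencing.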

ELK1 = biological target: T2, ELK1 (Homo sapiens, UniProt P19419 1-428)
T2 sequence: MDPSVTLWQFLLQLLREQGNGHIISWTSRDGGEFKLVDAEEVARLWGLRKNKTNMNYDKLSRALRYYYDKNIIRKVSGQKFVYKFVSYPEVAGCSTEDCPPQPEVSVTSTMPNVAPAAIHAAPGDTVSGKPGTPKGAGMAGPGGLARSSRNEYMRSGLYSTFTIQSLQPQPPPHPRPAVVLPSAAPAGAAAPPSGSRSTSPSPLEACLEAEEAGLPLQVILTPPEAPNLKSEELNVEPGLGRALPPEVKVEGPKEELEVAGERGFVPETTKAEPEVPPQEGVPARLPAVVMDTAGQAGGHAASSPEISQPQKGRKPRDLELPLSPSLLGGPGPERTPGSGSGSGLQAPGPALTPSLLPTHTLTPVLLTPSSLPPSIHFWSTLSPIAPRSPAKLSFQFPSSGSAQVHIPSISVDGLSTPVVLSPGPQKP
How it was run: as §1

GABPA = biological target: T3, GABPA (Homo sapiens, UniProt Q06546 1-454)
T3 sequence: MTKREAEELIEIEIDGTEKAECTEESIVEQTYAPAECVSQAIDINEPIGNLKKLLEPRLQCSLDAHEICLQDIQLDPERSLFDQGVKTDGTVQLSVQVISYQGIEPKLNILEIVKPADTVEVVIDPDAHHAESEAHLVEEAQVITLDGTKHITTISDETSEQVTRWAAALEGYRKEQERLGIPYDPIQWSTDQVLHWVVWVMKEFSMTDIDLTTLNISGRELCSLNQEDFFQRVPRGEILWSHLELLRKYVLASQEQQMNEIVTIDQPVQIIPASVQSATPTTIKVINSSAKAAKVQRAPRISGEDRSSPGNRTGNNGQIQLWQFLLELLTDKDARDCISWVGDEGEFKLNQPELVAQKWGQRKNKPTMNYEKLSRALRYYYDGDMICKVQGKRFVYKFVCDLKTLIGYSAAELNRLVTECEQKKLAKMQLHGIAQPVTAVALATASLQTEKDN
How it was run: as §1

ERG = biological target: T4, ERG (Homo sapiens, UniProt P11308 1-479)
T4 sequence: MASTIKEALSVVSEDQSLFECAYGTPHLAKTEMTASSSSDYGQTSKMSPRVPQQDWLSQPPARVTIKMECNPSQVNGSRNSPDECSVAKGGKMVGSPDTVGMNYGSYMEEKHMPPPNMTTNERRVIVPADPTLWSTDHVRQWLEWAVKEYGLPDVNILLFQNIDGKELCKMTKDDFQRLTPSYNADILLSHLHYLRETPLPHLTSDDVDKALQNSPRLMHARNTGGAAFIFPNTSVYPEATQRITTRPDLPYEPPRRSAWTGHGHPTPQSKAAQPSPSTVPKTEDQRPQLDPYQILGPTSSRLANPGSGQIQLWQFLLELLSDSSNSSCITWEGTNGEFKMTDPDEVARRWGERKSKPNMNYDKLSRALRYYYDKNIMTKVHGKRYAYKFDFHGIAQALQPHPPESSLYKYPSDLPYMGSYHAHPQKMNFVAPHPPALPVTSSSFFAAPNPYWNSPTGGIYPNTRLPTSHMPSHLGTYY
How it was run: as §1

ELF1 = ELF1 (Homo sapiens, UniProt P32519 1-619)
Sequence of ELF1 (P32519 whole entry): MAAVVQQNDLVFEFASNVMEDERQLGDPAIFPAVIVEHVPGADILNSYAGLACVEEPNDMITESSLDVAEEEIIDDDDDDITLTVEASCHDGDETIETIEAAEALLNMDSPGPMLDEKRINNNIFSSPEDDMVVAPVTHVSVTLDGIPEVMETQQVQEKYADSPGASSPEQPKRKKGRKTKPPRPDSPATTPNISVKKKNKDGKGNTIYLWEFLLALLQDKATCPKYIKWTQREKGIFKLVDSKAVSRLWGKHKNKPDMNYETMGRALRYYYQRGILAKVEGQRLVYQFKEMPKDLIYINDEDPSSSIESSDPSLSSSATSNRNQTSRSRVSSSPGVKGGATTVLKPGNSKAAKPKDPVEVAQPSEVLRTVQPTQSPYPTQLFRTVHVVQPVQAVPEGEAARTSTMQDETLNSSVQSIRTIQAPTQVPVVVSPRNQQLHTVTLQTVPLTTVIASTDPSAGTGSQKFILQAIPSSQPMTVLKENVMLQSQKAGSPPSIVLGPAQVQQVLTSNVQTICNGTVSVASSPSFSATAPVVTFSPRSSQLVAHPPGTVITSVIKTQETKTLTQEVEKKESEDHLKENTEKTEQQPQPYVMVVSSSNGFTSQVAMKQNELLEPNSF
How it was run: as §1

SPI1 = SPI1 (Homo sapiens, UniProt P17947 1-270)
How it was run: as §1

SPIB = SPIB (Homo sapiens, UniProt Q01892 1-262)
Sequence of SPIB (Q01892 whole entry): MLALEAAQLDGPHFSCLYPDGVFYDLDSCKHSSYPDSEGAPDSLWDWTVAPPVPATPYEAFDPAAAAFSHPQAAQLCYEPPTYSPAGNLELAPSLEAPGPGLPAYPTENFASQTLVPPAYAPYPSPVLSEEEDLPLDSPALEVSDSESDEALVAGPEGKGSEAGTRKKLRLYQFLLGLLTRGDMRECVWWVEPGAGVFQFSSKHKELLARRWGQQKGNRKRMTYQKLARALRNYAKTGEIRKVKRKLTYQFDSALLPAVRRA
How it was run: as §1

ELK3 = biological target: T5, ELK3 (Homo sapiens, UniProt P41970 1-407)
T5 sequence: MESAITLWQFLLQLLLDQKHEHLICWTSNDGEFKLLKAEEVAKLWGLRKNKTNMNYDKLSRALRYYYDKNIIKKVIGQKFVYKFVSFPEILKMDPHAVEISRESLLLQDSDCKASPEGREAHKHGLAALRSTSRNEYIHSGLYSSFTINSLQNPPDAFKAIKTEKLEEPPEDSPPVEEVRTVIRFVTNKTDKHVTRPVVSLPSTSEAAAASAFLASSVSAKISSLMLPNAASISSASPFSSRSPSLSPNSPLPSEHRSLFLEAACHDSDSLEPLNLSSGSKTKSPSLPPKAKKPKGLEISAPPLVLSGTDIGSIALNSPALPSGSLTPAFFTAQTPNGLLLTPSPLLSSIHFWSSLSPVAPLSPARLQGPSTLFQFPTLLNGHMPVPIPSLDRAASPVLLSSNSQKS
How it was run: as §1

EHF = biological target: T6, EHF (Homo sapiens, UniProt Q9NZC4 1-300)
T6 sequence: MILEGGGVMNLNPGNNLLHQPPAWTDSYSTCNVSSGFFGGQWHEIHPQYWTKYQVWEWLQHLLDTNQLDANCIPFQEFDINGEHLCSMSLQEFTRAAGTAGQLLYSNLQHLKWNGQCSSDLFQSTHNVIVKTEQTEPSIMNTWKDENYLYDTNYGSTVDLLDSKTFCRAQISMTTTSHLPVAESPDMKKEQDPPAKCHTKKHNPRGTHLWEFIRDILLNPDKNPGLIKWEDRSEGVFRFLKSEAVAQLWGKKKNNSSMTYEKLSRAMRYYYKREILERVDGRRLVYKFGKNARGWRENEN
How it was run: as §1

Sequence | binding signal (FLI1) | binding signal (ELK1) | binding signal (GABPA) | binding signal (ERG) | binding signal (ELF1) | binding signal (SPI1) | binding signal (SPIB) | binding signal (ELK3) | binding signal (EHF)
CCTGTG | 1.06 fold enrichment (6-mer frequency, TF over GST control) | 1.24 fold enrichment (6-mer frequency, TF over GST control) | 1.08 fold enrichment (6-mer frequency, TF over GST control) | 1.21 fold enrichment (6-mer frequency, TF over GST control) | 1.11 fold enrichment (6-mer frequency, TF over GST control) | 1.04 fold enrichment (6-mer frequency, TF over GST control) | 1.18 fold enrichment (6-mer frequency, TF over GST control) | 1.01 fold enrichment (6-mer frequency, TF over GST control) | –
AACCCA | 1.05 fold enrichment (6-mer frequency, TF over GST control) | 1.03 fold enrichment (6-mer frequency, TF over GST control) | 1.02 fold enrichment (6-mer frequency, TF over GST control) | 1.06 fold enrichment (6-mer frequency, TF over GST control) | 1.06 fold enrichment (6-mer frequency, TF over GST control) | 1 fold enrichment (6-mer frequency, TF over GST control) | 1 fold enrichment (6-mer frequency, TF over GST control) | 1.1 fold enrichment (6-mer frequency, TF over GST control) | –
TATCAA | 1.1 fold enrichment (6-mer frequency, TF over GST control) | 1.06 fold enrichment (6-mer frequency, TF over GST control) | 1.13 fold enrichment (6-mer frequency, TF over GST control) | 1.03 fold enrichment (6-mer frequency, TF over GST control) | 1.02 fold enrichment (6-mer frequency, TF over GST control) | 1.02 fold enrichment (6-mer frequency, TF over GST control) | – | 1.02 fold enrichment (6-mer frequency, TF over GST control) | –
GTAGCA | 1.03 fold enrichment (6-mer frequency, TF over GST control) | 1.1 fold enrichment (6-mer frequency, TF over GST control) | 1.15 fold enrichment (6-mer frequency, TF over GST control) | – | 1.16 fold enrichment (6-mer frequency, TF over GST control) | 1.08 fold enrichment (6-mer frequency, TF over GST control) | 1.03 fold enrichment (6-mer frequency, TF over GST control) | 1.11 fold enrichment (6-mer frequency, TF over GST control) | 1.1 fold enrichment (6-mer frequency, TF over GST control)
AAGACT | 1.09 fold enrichment (6-mer frequency, TF over GST control) | 1.12 fold enrichment (6-mer frequency, TF over GST control) | 1.06 fold enrichment (6-mer frequency, TF over GST control) | 1.1 fold enrichment (6-mer frequency, TF over GST control) | 1.08 fold enrichment (6-mer frequency, TF over GST control) | 1.12 fold enrichment (6-mer frequency, TF over GST control) | 1.08 fold enrichment (6-mer frequency, TF over GST control) | 1.14 fold enrichment (6-mer frequency, TF over GST control) | –
ACCCAA | 1.12 fold enrichment (6-mer frequency, TF over GST control) | 1.15 fold enrichment (6-mer frequency, TF over GST control) | 1.18 fold enrichment (6-mer frequency, TF over GST control) | 1.03 fold enrichment (6-mer frequency, TF over GST control) | 1.16 fold enrichment (6-mer frequency, TF over GST control) | 1.12 fold enrichment (6-mer frequency, TF over GST control) | 1.08 fold enrichment (6-mer frequency, TF over GST control) | 1.03 fold enrichment (6-mer frequency, TF over GST control) | –
CAATCA | 1.11 fold enrichment (6-mer frequency, TF over GST control) | 1.11 fold enrichment (6-mer frequency, TF over GST control) | 1.24 fold enrichment (6-mer frequency, TF over GST control) | 1.14 fold enrichment (6-mer frequency, TF over GST control) | 1.19 fold enrichment (6-mer frequency, TF over GST control) | 1.08 fold enrichment (6-mer frequency, TF over GST control) | 1.1 fold enrichment (6-mer frequency, TF over GST control) | 1.05 fold enrichment (6-mer frequency, TF over GST control) | –
